# Measurements reported in ChEMBL document CHEMBL1157539, “Thousands of chemical starting points for antimalarial lead identification” (Nature, 2010).
# What was measured:
# Type in all cases: functional
# [1] = test system: Plasmodium falciparum; test: GSK_TCMDC: Inhibition of Plasmodium falciparum 3D7 in whole red blood cells, using parasite LDH activity as an index of growth. Test compounds present at 2uM
# [2] = test system: Plasmodium falciparum; test: GSK_TCMDC: Inhibition of Plasmodium falciparum Dd2 in whole red blood cells, using parasite LDH activity as an index of growth. Test compounds present at 2uM
# [3] = test system: HepG2; test: GSK_TCMDC: Percent inhibition of human HepG2 cell line. Test compounds present at 10uM.
SMILES,Inhibition [1] [%],Inhibition [2] [%],Inhibition [3] [%]
COc1ccc2nccc([C@H](O)CN3CCC(NCc4cc(C)c5c(c4)OCCO5)CC3)c2n1.Cl,96,35,12
CCOc1cc(C(=O)NCCCN2CCN(c3cccc(Cl)c3)CC2)ccc1-c1nc2cc(Cl)c(F)cc2[nH]1,96,19,16
Cc1ccc(Oc2ncccc2C(=O)Nc2cccc3cccnc23)c(C)c1,99,76,0
C[C@@H](Oc1cc(-n2cnc3ccc(OCC4CCN(S(C)(=O)=O)CC4)cc32)sc1C(N)=O)c1ccccc1C(F)(F)F,84,50,31
Cc1ccc(CN2CCN(CC(O)COc3ccc4c(c3)CCC4)CC2)cc1 (stereo not given),95,0,0
CN(C)c1ccc(-c2csc(C(=O)NC3CCN(Cc4ccc(C(C)(C)C)cc4)C3)c2)cc1.O=C(O)C(F)(F)F (stereo not given),99,50,26
COc1cc(C)nc2ccc(NC(=O)Nc3ccc4nc(C)cc(OC)c4c3)cc12,100,83,79
O=C(Nc1ccc(N2CCCCC2)c(Cl)c1)c1nc[nH]n1,93,93,0
Cc1nc(-c2ccccc2)nc(N2CCN(C(=O)c3ccco3)CC2)c1Cc1ccccc1F,95,86,7
CO[C@H](C)[C@H](NC(=O)[C@H](CC(C)C)[C@H](CCC(F)(F)F)N(O)C=O)C(=O)Nc1nccs1,99,96,0
